# Data reported in the supplement of paper PMC10037445.
# Whole data set: some 2,900 compounds, median “NF-kB SEAP reporter activity, fold change vs agonist alone” near 0.99, cut for the highest 2% near 2.6. The sample holds the highest values, similar compounds and a random draw of the others, so the mix is not that of the screen.
# How the values were obtained:
# RAW-Dual [1] = test: NF-kB SEAP reporter activity, fold change vs agonist alone; cytotoxicity flag (confluency mask): not cytotoxic; higher = enhanced NF-kB activity
# Summary of the method: (§1)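 After 50 nL of library stock was delivered by pin tool to RAW-Dual macrophages (50,000 cells/well, DMEM, 384-well plates), a PRR agonist was added 1 h later and the plates were kept at 37 °C, 5% CO2. Twenty hours later, IRF was read from supernatant by QuantiLuc luminescence and NF-κB by QuantiBlue absorbance at 620 nm. Reporter activity is stated as fold change over agonist-alone wells. Wells with IncuCyte confluency under 70% of agonist controls in both mask sets were counted as cytotoxic.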
# RAW-Dual [2] = test: NF-kB SEAP reporter activity, fold change vs agonist alone; higher = enhanced NF-kB activity
# Summary of the method: as §1
# RAW-Dual [3] = test: NF-kB SEAP reporter activity, fold change vs agonist alone; cytotoxicity flag (confluency mask): cytotoxic (confluency <70% of control); higher = enhanced NF-kB activity
# Summary of the method: as §1
# [4] = agonist: ODN 1826 (TLR9) 0.5 ug/mL
# [5] = agonist: Pam2CSK4 (TLR2/6) 0.1 ug/mL
# [6] = agonist: Pam3CSK4 (TLR2/1) 0.1 ug/mL
# [7] = library stock concentration (final ~1000-fold dilution): 10 mM, cytotoxicity flag (confluency mask): not cytotoxic, agonist: MPLA (TLR4) […]
# [8] = library stock concentration (final ~1000-fold dilution): 10 mM, cytotoxicity flag (confluency mask): not cytotoxic, agonist: Imiquimod (TLR7) […]
# [9] = library stock concentration (final ~1000-fold dilution): 10 mM, cytotoxicity flag (confluency mask): cytotoxic (confluency <70% of control), agonist: Imiquimod (TLR7) […]
# [10] = library stock concentration (final ~1000-fold dilution): 10 mM, cytotoxicity flag (confluency mask): cytotoxic (confluency <70% of control), agonist: MPLA (TLR4) […]
smiles,measurement,setting,value
COc1cccc(-c2c(C)n(Cc3c(F)cccc3C(F)(F)F)c(=O)n(CC(NCCCC(=O)O)c3ccccc3)c2=O)c1F (stereo not drawn) (library stock concentration (final ~1000-fold dilution): 10 mM),NF-kB SEAP reporter activity,RAW-Dual [1]; agonist: LPS (TLR4) 0.1 ug/mL,1.32
same,NF-kB SEAP reporter activity,RAW-Dual [1]; [4],1.06
same,NF-kB SEAP reporter activity,RAW-Dual [1]; [5],0.866
same,NF-kB SEAP reporter activity,RAW-Dual [1]; [6],0.768
COc1cccc(-c2c(C)n(Cc3c(F)cccc3C(F)(F)F)c(=O)n(CC(NCCCC(=O)O)c3ccccc3)c2=O)c1F (stereo not drawn),NF-kB SEAP reporter activity,RAW-Dual [2]; [7],1.03
C=CC1(C)CC(OC(=O)CSCCN(CC)CC)C2(C)C(C)CCC3(CCC(=O)C32)C(C)C1O (stereo not drawn) (library stock concentration (final ~1000-fold dilution): 10 mM),NF-kB SEAP reporter activity,RAW-Dual [1]; agonist: LPS (TLR4) 0.1 ug/mL,1.56
same,NF-kB SEAP reporter activity,RAW-Dual [1]; [4],0.725
same,NF-kB SEAP reporter activity,RAW-Dual [1]; [5],1.11
same,NF-kB SEAP reporter activity,RAW-Dual [1]; [6],0.934
C=CC1(C)CC(OC(=O)CSCCN(CC)CC)C2(C)C(C)CCC3(CCC(=O)C32)C(C)C1O (stereo not drawn),NF-kB SEAP reporter activity,RAW-Dual [2]; [7],1.12
Nc1cccc2c1C(=O)N(C1CCC(=O)NC1=O)C2=O (stereo not drawn) (library stock concentration (final ~1000-fold dilution): 10 mM),NF-kB SEAP reporter activity,RAW-Dual [1]; agonist: LPS (TLR4) 0.1 ug/mL,1.16
same,NF-kB SEAP reporter activity,RAW-Dual [1]; [4],1.17
same,NF-kB SEAP reporter activity,RAW-Dual [1]; [5],1.08
same,NF-kB SEAP reporter activity,RAW-Dual [1]; [6],1.35
Nc1cccc2c1C(=O)N(C1CCC(=O)NC1=O)C2=O (stereo not drawn),NF-kB SEAP reporter activity,RAW-Dual [2]; [8],1.6
same,NF-kB SEAP reporter activity,RAW-Dual [2]; [7],1.07
O=C1CCC(N2C(=O)c3ccccc3C2=O)C(=O)N1 (stereo not drawn),NF-kB SEAP reporter activity,RAW-Dual [2]; [8],0.926
same,NF-kB SEAP reporter activity,RAW-Dual [2]; [7],0.792
Cc1sc2c(c1C)C(c1ccc(Cl)cc1)=N[C@@H](CC(=O)NCCCCCCCCNC(=O)COc1cccc3c1C(=O)N(C1CCC(=O)NC1=O)C3=O)c1nnc(C)n1-2 (stereo partly drawn),NF-kB SEAP reporter activity,RAW-Dual [2]; [9],1.73
same,NF-kB SEAP reporter activity,RAW-Dual [2]; [10],2.44
O=C1CCC(N2C(=O)c3ccccc3C2=O)C(=O)N1 (stereo not drawn) (library stock concentration (final ~1000-fold dilution): 10 mM),NF-kB SEAP reporter activity,RAW-Dual [1]; agonist: LPS (TLR4) 0.1 ug/mL,1.22
same,NF-kB SEAP reporter activity,RAW-Dual [1]; [4],1.01
same,NF-kB SEAP reporter activity,RAW-Dual [1]; [5],0.95
same,NF-kB SEAP reporter activity,RAW-Dual [1]; [6],1.17
Cc1sc2c(c1C)C(c1ccc(Cl)cc1)=N[C@@H](CC(=O)NCCCCCCCCNC(=O)COc1cccc3c1C(=O)N(C1CCC(=O)NC1=O)C3=O)c1nnc(C)n1-2 (stereo partly drawn) (library stock concentration (final ~1000-fold dilution): 10 mM),NF-kB SEAP reporter activity,RAW-Dual [3]; agonist: LPS (TLR4) 0.1 ug/mL,3.73
same,NF-kB SEAP reporter activity,RAW-Dual [3]; [4],1.84
same,NF-kB SEAP reporter activity,RAW-Dual [3]; [5],1.74
same,NF-kB SEAP reporter activity,RAW-Dual [3]; [6],3
Cc1sc2c(c1C)C(c1ccc(Cl)cc1)=NC(CC(=O)NCCCCNC(=O)COc1cccc3c1C(=O)N(C1CCC(=O)NC1=O)C3=O)c1nnc(C)n1-2 (stereo not drawn) (library stock concentration (final ~1000-fold dilution): 10 mM),NF-kB SEAP reporter activity,RAW-Dual [3]; agonist: LPS (TLR4) 0.1 ug/mL,7.56
same,NF-kB SEAP reporter activity,RAW-Dual [3]; [4],3.05
same,NF-kB SEAP reporter activity,RAW-Dual [3]; [5],1.99
same,NF-kB SEAP reporter activity,RAW-Dual [3]; [6],3.03
Cc1sc2c(c1C)C(c1ccc(Cl)cc1)=NC(CC(=O)NCCCCNC(=O)COc1cccc3c1C(=O)N(C1CCC(=O)NC1=O)C3=O)c1nnc(C)n1-2 (stereo not drawn),NF-kB SEAP reporter activity,RAW-Dual [2]; [9],1.89
same,NF-kB SEAP reporter activity,RAW-Dual [2]; [10],2.59
C/C=C1/C2C=C(C)CC1(N)c1ccc(=O)[nH]c1C2 (stereo not drawn) (library stock concentration (final ~1000-fold dilution): 2 mM),NF-kB SEAP reporter activity,RAW-Dual [1]; agonist: LPS (TLR4) 0.1 ug/mL,1.33
same,NF-kB SEAP reporter activity,RAW-Dual [1]; [4],1.01
same,NF-kB SEAP reporter activity,RAW-Dual [1]; [5],1.14
same,NF-kB SEAP reporter activity,RAW-Dual [1]; [6],1.01
C/C=C1/C2C=C(C)CC1(N)c1ccc(=O)[nH]c1C2 (stereo not drawn),NF-kB SEAP reporter activity,"RAW-Dual [2]; library stock concentration (final ~1000-fold dilution): 2 mM, cytotoxicity flag (confluency mask): not cytotoxic, agonist: Imiquimod (TLR7) […]",0.822
same,NF-kB SEAP reporter activity,"RAW-Dual [2]; library stock concentration (final ~1000-fold dilution): 2 mM, cytotoxicity flag (confluency mask): not cytotoxic, agonist: MPLA (TLR4) […]",1.1
CC1c2cccc(O)c2C(=O)C2=C(O)C3(O)C(=O)C(C(N)=O)=C(O)C(N(C)C)C3C(O)C21.CC1c2cccc(O)c2C(=O)C2=C(O)C3(O)C(=O)C(C(N)=O)=C(O)C(N(C)C)C3C(O)C21.CCO.Cl.Cl.O (stereo not drawn) (library stock concentration (final ~1000-fold dilution): 10 mM),NF-kB SEAP reporter activity,RAW-Dual [1]; agonist: LPS (TLR4) 0.1 ug/mL,1.6
same,NF-kB SEAP reporter activity,RAW-Dual [1]; [4],0.969
same,NF-kB SEAP reporter activity,RAW-Dual [1]; [5],1.26
same,NF-kB SEAP reporter activity,RAW-Dual [1]; [6],0.938
CC1c2cccc(O)c2C(=O)C2=C(O)C3(O)C(=O)C(C(N)=O)=C(O)C(N(C)C)C3C(O)C21.CC1c2cccc(O)c2C(=O)C2=C(O)C3(O)C(=O)C(C(N)=O)=C(O)C(N(C)C)C3C(O)C21.CCO.Cl.Cl.O (stereo not drawn),NF-kB SEAP reporter activity,RAW-Dual [2]; [8],0.998
same,NF-kB SEAP reporter activity,RAW-Dual [2]; [7],1.13
O=C(O)/C(S)=C/c1c[nH]c2ccc(F)cc12 (library stock concentration (final ~1000-fold dilution): 10 mM),NF-kB SEAP reporter activity,RAW-Dual [1]; agonist: LPS (TLR4) 0.1 ug/mL,0.886
same,NF-kB SEAP reporter activity,RAW-Dual [1]; [4],0.864
same,NF-kB SEAP reporter activity,RAW-Dual [1]; [5],0.988
same,NF-kB SEAP reporter activity,RAW-Dual [1]; [6],0.934
O=C(O)/C(S)=C/c1c[nH]c2ccc(F)cc12,NF-kB SEAP reporter activity,RAW-Dual [2]; [8],0.865
same,NF-kB SEAP reporter activity,RAW-Dual [2]; [7],1.08
COC(=O)C1=C(C)NC(C)=C(C(=O)OCCN2CCN(C(c3ccccc3)c3ccccc3)CC2)C1c1cccc([N+](=O)[O-])c1.Cl.Cl (stereo not drawn),NF-kB SEAP reporter activity,RAW-Dual [2]; [8],0.58
same,NF-kB SEAP reporter activity,RAW-Dual [2]; [7],0.873
COC(=O)C1=C(C)NC(C)=C(C(=O)OCCN2CCN(C(c3ccccc3)c3ccccc3)CC2)C1c1cccc([N+](=O)[O-])c1.Cl.Cl (stereo not drawn) (library stock concentration (final ~1000-fold dilution): 10 mM),NF-kB SEAP reporter activity,RAW-Dual [1]; agonist: LPS (TLR4) 0.1 ug/mL,0.834
same,NF-kB SEAP reporter activity,RAW-Dual [1]; [4],0.364
same,NF-kB SEAP reporter activity,RAW-Dual [1]; [5],0.241
same,NF-kB SEAP reporter activity,RAW-Dual [1]; [6],0.405
CN(C)CCOC(c1ccccc1)c1ccccc1.Cl (library stock concentration (final ~1000-fold dilution): 10 mM),NF-kB SEAP reporter activity,RAW-Dual [1]; agonist: LPS (TLR4) 0.1 ug/mL,1.27
same,NF-kB SEAP reporter activity,RAW-Dual [1]; [4],0.728
same,NF-kB SEAP reporter activity,RAW-Dual [1]; [5],0.917
same,NF-kB SEAP reporter activity,RAW-Dual [1]; [6],1.1
CN(C)CCOC(c1ccccc1)c1ccccc1.Cl,NF-kB SEAP reporter activity,RAW-Dual [2]; [8],1.39
same,NF-kB SEAP reporter activity,RAW-Dual [2]; [7],0.886
Cl.Cn1cc(C(=O)C2CCc3nc[nH]c3C2)c2ccccc21 (stereo not drawn),NF-kB SEAP reporter activity,RAW-Dual [2]; [8],0.775
same,NF-kB SEAP reporter activity,RAW-Dual [2]; [7],0.816
Cn1cc(CC(N)C(=O)O)c2ccccc21 (stereo not drawn) (library stock concentration (final ~1000-fold dilution): 2 mM),NF-kB SEAP reporter activity,RAW-Dual [1]; agonist: LPS (TLR4) 0.1 ug/mL,1.05
same,NF-kB SEAP reporter activity,RAW-Dual [1]; [4],1.22
same,NF-kB SEAP reporter activity,RAW-Dual [1]; [5],1.19
same,NF-kB SEAP reporter activity,RAW-Dual [1]; [6],1.05
Cl.Cl.Cn1cc(CNCC2CCN(c3ncc(C(=O)NO)cn3)CC2)c2ccccc21 (library stock concentration (final ~1000-fold dilution): 10 mM),NF-kB SEAP reporter activity,RAW-Dual [3]; agonist: LPS (TLR4) 0.1 ug/mL,7.01
same,NF-kB SEAP reporter activity,RAW-Dual [3]; [4],1.95
same,NF-kB SEAP reporter activity,RAW-Dual [3]; [5],1.13
same,NF-kB SEAP reporter activity,RAW-Dual [3]; [6],1.93
Cl.Cn1cc(C(=O)C2CCc3nc[nH]c3C2)c2ccccc21 (stereo not drawn) (library stock concentration (final ~1000-fold dilution): 10 mM),NF-kB SEAP reporter activity,RAW-Dual [1]; agonist: LPS (TLR4) 0.1 ug/mL,1.01
same,NF-kB SEAP reporter activity,RAW-Dual [1]; [4],0.67
same,NF-kB SEAP reporter activity,RAW-Dual [1]; [5],0.928
same,NF-kB SEAP reporter activity,RAW-Dual [1]; [6],0.877
